The supplement of paper PMC6555819

How the values were obtained:
Experiment in all cases: PBM binding z-score (relative to random genomic background probes); higher = stronger binding; sequences stand for … in GC…GCGATTGACAGCGTAGAATGAAGG
[1] = system: PPARg:RXRa DBDmut IVT, anti-RXR (DBD mutation: RXRa K156A/R161A, NR concentration 270 nM, RXRa partner concentration 90 nM)
How it was run: (§1)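 Random background probes are the reference for binding z-scores. These scores derive from regression-normalized fluorescence on custom Agilent 4×180K protein-binding microarrays incubated 1 h with ligand-free nuclear receptor dimers. Binding was detected with antibodies against each partner (one per run).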

[2] = system: PPARg:RXRa IVT, anti-PPARg (NR concentration 270 nM, RXRa partner concentration 90 nM)
How it was run: as §1

[3] = system: PPARg homodimer (NR concentration 180 nM)
How it was run: as §1

[4] = system: PXR:RXRa (NR concentration 270 nM, RXRa partner concentration 90 nM)
How it was run: as §1

[5] = system: PXR homodimer (NR concentration 270 nM)
How it was run: as §1

[6] = system: RARa:RXR (NR concentration 270 nM, RXRa partner concentration 90 nM)
How it was run: as §1

[7] = system: RARa homodimer (NR concentration 270 nM)
How it was run: as §1

[8] = system: RARb:RXRa (NR concentration 270 nM, RXRa partner concentration 90 nM)
How it was run: as §1

[9] = system: RARb homodimer (NR concentration 270 nM)
How it was run: as §1

[10] = system: RARg:RXRa (NR concentration 270 nM, RXRa partner concentration 90 nM)
How it was run: as §1

[11] = system: RARg homodimer (NR concentration 270 nM)
How it was run: as §1

[12] = system: RXRa DBDmut IVT, anti-RXR (DBD mutation: RXRa K156A/R161A, NR concentration 90 nM)
How it was run: as §1

[13] = system: RXRa homodimer (NR concentration 180 nM)
How it was run: as §1

[14] = system: THRa:RXRa (NR concentration 90 nM, RXRa partner concentration 90 nM)
How it was run: as §1

[15] = system: THRa homodimer (NR concentration 90 nM)
How it was run: as §1

[16] = system: VDR homodimer (NR concentration 270 nM)
How it was run: as §1

Row | Sequence | PBM binding z-score [1] | PBM binding z-score [2] | PBM binding z-score [3] | PBM binding z-score [4] | PBM binding z-score [5] | PBM binding z-score [6] | PBM binding z-score [7] | PBM binding z-score [8] | PBM binding z-score [9] | PBM binding z-score [10] | PBM binding z-score [11] | PBM binding z-score [12] | PBM binding z-score [13] | PBM binding z-score [14] | PBM binding z-score [15] | PBM binding z-score [16]
1 | CCGAGTAGGTTACGAGGGGGCATTAAGTGCGAAT | 4.89 | 4.4 | 2.11 | 4.77 | 7.4 | 2.72 | 0.983 | 2.15 | 2.04 | 3.1 | 2.45 | 1.56 | 2.14 | 3.52 | 0.655 | 3.56
2 | CCGAGTAGGTTACGAGGGGGCATTCAATGCGAAT | 4.67 | 4.57 | 2.11 | 4.33 | 0.729 | 3.11 | 0.217 | 2.14 | 1.91 | 3.12 | 2.47 | 1.05 | 2.2 | 3.78 | 0.33 | 2.09
3 | CTATGTAGGATAAGGGGGTCATTCAGTTTGAAAG | 4.4 | 5.24 | 3.61 | 5.75 | 11.1 | 5.73 | 2.91 | 3.27 | 3.71 | 4.18 | 2.98 | 2.23 | 5.45 | 3.75 | 1.96 | 6.25
4 | CCGAGTAGGTTACGAGTGGGCATTCAGTGCGAAT | 4.82 | 3.49 | 0.313 | 0.0829 | -0.15 | 0.124 | -0.322 | 0.921 | 0.401 | 0.298 | 0.292 | -0.0539 | 0.364 | 0.606 | -0.579 | 0.108
5 | TCGAGTAGGATACGGGGGCATTCAGGGATGAAGA | 1.6 | 3.19 | 0.663 | 2.12 | 0.916 | 2.17 | 0.237 | 1.25 | 1.19 | 1.52 | 0.916 | 1.24 | 1.29 | 3.47 | 0.629 | 2.79
6 | CCGAGTCGGTTACGAGGGGGCATTCAGTGCGAAT | 0.193 | 0.806 | 0.506 | 2.86 | 5.49 | 1.77 | 0.0912 | 1.12 | 1.4 | 1.66 | 1.41 | 0.587 | 0.76 | 2.35 | 0.015 | 3.2
7 | CTATGTAGGTTAAGGGGGTCATCCAGTTTGAAAG | 7.02 | 7.73 | 3.6 | 5.82 | 9.26 | 5.73 | 1.05 | 3.65 | 4.02 | 5.27 | 4.17 | 2.11 | 5.94 | 3.97 | 1.94 | 4.9
8 | CCGAGTAGGTTACGAGGGGGCATTCGGTGCGAAT | 3.74 | 4.36 | 1.85 | 4.83 | 4.05 | 2.98 | 0.224 | 2.22 | 2.06 | 3.04 | 2.32 | 0.865 | 2.22 | 3.76 | 0.298 | 3.61
9 | TAGAGTAGGTTACGGGGGCATTCAGGGATGAAGA | 5.84 | 6.92 | 2.22 | 3.17 | 2.11 | 3.35 | 1.56 | 2.85 | 2.5 | 3.43 | 2.77 | 2.08 | 3.21 | 3.99 | 1.75 | 3.81
10 | CCGAGTAGGTTACCAGGGGGCATTCAGTGCGAAT | 3.65 | 4.24 | 1.99 | 4.73 | 5.81 | 2.91 | 0.502 | 2.33 | 2.4 | 2.93 | 2.52 | 0.717 | 2.06 | 3.68 | 0.758 | 3.64
11 | TCGAGTACGTTACGGGGGCATTCAGGGATGAAGA | 1.28 | 2.5 | 0.453 | 2.92 | 1.24 | 1.86 | 0.239 | 1.38 | 1.42 | 1.46 | 0.926 | 3.21 | 1.25 | 3.59 | 0.925 | 4.32
12 | CCAAGTAGGTTACGAGGGGGCATTCAGTGCGAAT | 6.86 | 6.44 | 2.19 | 5.04 | 6.14 | 3.18 | 1.41 | 2.52 | 2.46 | 3.53 | 3.14 | 1.89 | 2.52 | 3.6 | 0.736 | 3.82
13 | CGGAGTAGGTTACGAGGGGGCATTCAGTGCGAAT | 6.26 | 7.82 | 1.69 | 5.02 | 6.07 | 3.15 | 0.639 | 2.54 | 2.45 | 3.35 | 2.86 | 2.04 | 2.09 | 3.8 | 0.507 | 3.73
14 | CTATGGAGGTTAAGGGGGTCATTCAGTTTGAAAG | 4.65 | 6.42 | 4.29 | 6.58 | 12.7 | 6.29 | 2.33 | 4.01 | 4.08 | 5.71 | 4.46 | 3.59 | 6.48 | 4.04 | 2.95 | 6.81
15 | TCGCGTAGGTTACGGGGGCATTCAGGGATGAAGA | 2.78 | 4.58 | 1.25 | 3.16 | 1.49 | 3.42 | 0.315 | 2.72 | 2.37 | 3.63 | 2.87 | 1.99 | 3.08 | 3.93 | 1.5 | 2.44
16 | TCGAGTAGGTTACGGGGGCATTCTGGGATGAAGA | 5.04 | 5.91 | 1.3 | 2.85 | 1.48 | 2.92 | -0.159 | 2.27 | 2.05 | 3.25 | 2.19 | 1.74 | 2.52 | 3.32 | 1.3 | 3.52
17 | CTATGTAGGTTAAGGGGGTCATTCATTTTGAAAG | 7.22 | 7.67 | 2.86 | 5.45 | 5.06 | 5.94 | 1.58 | 3.38 | 3.81 | 4.91 | 3.98 | 2.28 | 5.74 | 3.64 | 1.93 | 5.01
18 | CCGAGTAGGTTACGAGGAGGCATTCAGTGCGAAT | 4.34 | 3.39 | -0.438 | 0.196 | -0.429 | 0.244 | -0.663 | 0.685 | -0.00242 | 0.333 | 0.522 | 0.082 | 0.427 | – | -0.82 | -0.434
19 | TCGAGTAGGTTACGGGGTCATTCAGGGATGAAGA | 5.23 | 6.24 | 2.46 | – | 2.57 | – | 0.377 | 3.87 | 3.99 | 5.96 | 4.05 | 2.36 | 7.78 | – | 2.5 | 5.89
20 | CTATGTAGGTTAAGGGGGTCCTTCAGTTTGAAAG | 7.26 | 6.7 | 1.58 | 2.33 | 1.68 | 1.92 | 0.652 | 1.67 | 1.5 | 1.79 | 1.26 | 0.924 | 1.49 | 2.17 | 0.899 | 1.49
21 | CCGAGTGGGTTACGAGGGGGCATTCAGTGCGAAT | 3.36 | 3.81 | 1.4 | 4.8 | 5.23 | 2.53 | -0.433 | 1.65 | 1.94 | 2.95 | 2.18 | 1.09 | 1.75 | 3.72 | 0.652 | 3.43
22 | TCGAGTAGGTTACGGGGGCATTGAGGGATGAAGA | 5.26 | 6.02 | 2.89 | – | 1.71 | – | 0.325 | 2.69 | 2.27 | 3.47 | 2.72 | 1.71 | 2.66 | 2.97 | 1.39 | 3.13
23 | CTATGTAGGTTAAAGGGGTCATTCAGTTTGAAAG | 7.95 | 7.63 | 7.13 | – | 13 | – | 1.99 | 3.87 | 4.23 | 5.28 | 4.06 | 2.87 | 6.56 | 3.91 | 1.29 | 6.99
24 | TCGAGTAGGTTACGGGGGCATCCAGGGATGAAGA | 5.07 | 5.83 | 2.37 | – | 1.02 | 3.31 | 0.18 | 2.46 | 2.2 | 3.36 | 2.37 | 1.27 | 2.88 | 3.66 | 1.12 | 2.47
25 | CTATGTAGGTTAAGGGGGTTATTCAGTTTGAAAG | 6.94 | 7.29 | 2.61 | 3.46 | 5.03 | – | 1.62 | 2.24 | 2.15 | 2.55 | 1.56 | 1.43 | 2.57 | 2.53 | 1.4 | 3.24
26 | CCGAGTAGGTTACGAAGGGGCATTCAGTGCGAAT | 4.07 | 3.33 | 0.383 | 2.86 | 1.4 | 1.04 | 0.184 | 1.56 | 1.42 | 1.22 | 1.2 | 0.309 | 0.781 | 2.26 | -0.808 | 1.23
27 | CCGAGTAGGTCACGAGGGGGCATTCAGTGCGAAT | 6.96 | 7.42 | 2.44 | – | 4.34 | 4.38 | 1.07 | 4.58 | 4.35 | 6.3 | 6.32 | 2.29 | 5.11 | 4.54 | 0.959 | 3.61
28 | TCGAGTAGGTGACGGGGGCATTCAGGGATGAAGA | 5.39 | 6.13 | 2.07 | 3.15 | 1.91 | 2.63 | 0.214 | 2.45 | 2.01 | 2.59 | 1.91 | 1.94 | 1.86 | 3.83 | 1.64 | 3.28
